Data from PubChem BioAssay (EPA / NIEHS).
Active and inactive are the calls of the source. Rule for the calls: active = hit-call score of the fitted dose curve at least 0.9, where 1 is the maximum; inactive = score below 0.9.

What was measured:
[1] = read-out: Fatty acid synthase (Homo sapiens) (UniProt P49327); assay: LTEA_HepaRG_FASN: Life Technologies and Expression Analysis (LTEA) Assay for Fatty Acid Synthase (FASN) using HepaRG (AID 2283448); conditions: mRNA level, 48 h; actives raise or lower the signal
Outline: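 HepaRG, 48 h exposure, 8-pt half-log series top 100 uM, 0.5% DMSO vehicle, duplicates. Readout: FASN transcript by Fluidigm qRT-PCR; housekeeping-normalized; bidirectional curve fit vs DMSO baseline.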

[2] = read-out: Cyclin D2 (CCND2), CCND2 (gene 894); assay: LTEA_HepaRG_CCND2: Life Technologies and Expression Analysis (LTEA) Assay for Cyclin D2 (CCND2) using HepaRG (AID 2283449); conditions: mRNA level, 48 h; actives raise or lower the signal
Outline: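 CCND2 transcript levels, quantified by qRT-PCR and normalised to three housekeeping genes, were fitted bidirectionally against 0.5% DMSO. HepaRG cultures were dosed 48 h in duplicate with an 8-point half-log series up to 100 uM.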

[3] = read-out: Cyclin Dependent Kinase Inhibitor 1A (CDKN1A), CDKN1A (gene 1026); assay: LTEA_HepaRG_CDKN1A: Life Technologies and Expression Analysis (LTEA) Assay for Cyclin Dependent Kinase Inhibitor 1A (CDKN1A) using HepaRG (AID 2283450); conditions: mRNA level, 48 h; actives raise or lower the signal
Outline: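 Differentiated HepaRG cells in serum-free induction medium, exposed 48 h in duplicate to eight half-log concentrations up to 100 uM in 0.5% DMSO. mRNA measured by TaqMan qRT-PCR, normalized to ACTB, GAPDH, POLR2A; bidirectional fit versus DMSO.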

[4] = read-out: Cyclin D1 (CCND1), CCND1 (gene 595); assay: LTEA_HepaRG_CCND1: Life Technologies and Expression Analysis (LTEA) Assay for Cyclin D1 (CCND1) using HepaRG (AID 2283451); conditions: mRNA level, 48 h; actives raise or lower the signal
Outline: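 Differentiated HepaRG cells exposed 48 h in serum-free induction medium to eight half-log concentrations from 100 uM top, 0.5% DMSO, duplicates. CCND1 mRNA measured by Fluidigm TaqMan qRT-PCR, normalised to ACTB, GAPDH, POLR2A; bidirectional fit.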

[5] = read-out: catalase (CAT), CAT (gene 847); assay: LTEA_HepaRG_CAT: Life Technologies and Expression Analysis (LTEA) Assay for catalase (CAT) using HepaRG (AID 2283452); conditions: mRNA level, 48 h; actives raise or lower the signal;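 for AC50: TaqMan qRT-PCR signal normalized to ACTB GAPDH and POLR2A housekeeping genes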
Outline: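 Expression of CAT was quantified by TaqMan qRT-PCR with ACTB/GAPDH/POLR2A normalization after 48 h chemical exposure of HepaRG. Eight-point half-log series, top 100 uM, in 0.5% DMSO; gain or loss fitted against vehicle.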

[6] = read-out: flavin-containing dimethylaniline monooxygenases 3 (FMO3), FMO3 (gene 2328); assay: LTEA_HepaRG_FMO3: Life Technologies and Expression Analysis (LTEA) Assay for flavin-containing dimethylaniline monooxygenases 3 (FMO3) using HepaRG (AID 2283453); conditions: mRNA level, 48 h; actives raise or lower the signal
Outline: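 Eight-point concentration-response in serum-free HepaRG cultures (top 100 uM, 0.5% DMSO, 48 h). Read-out: FMO3 mRNA level normalized to three endogenous control genes, fitted bidirectionally versus vehicle.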

[7] = read-out: Cytochrome P450 (CYP1A1), CYP1A1 (gene 1543); assay: LTEA_HepaRG_CYP1A1: Life Technologies and Expression Analysis (LTEA) Assay for Cytochrome P450 (CYP1A1) using HepaRG (AID 2283454); conditions: mRNA level, 48 h; actives raise or lower the signal
Outline: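 Differentiated human HepaRG cells, after 48 h plating, exposed in duplicate for 48 h in serum-free induction medium to 8 half-log concentrations up to 100 uM in 0.5% DMSO. CYP1A1 mRNA by qRT-PCR, normalized to ACTB/GAPDH/POLR2A; bidirectional fit versus DMSO.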

[8] = read-out: CFLAR gene, CFLAR (gene 8837); assay: LTEA_HepaRG_CFLAR: Life Technologies and Expression Analysis (LTEA) Assay for CFLAR gene using HepaRG (AID 2283455); conditions: mRNA level, 48 h; actives raise or lower the signal
Outline: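 Transcript level by qRT-PCR (normalized to ACTB, GAPDH and POLR2A) after 48 h chemical exposure of HepaRG cells, top concentration 100 uM with half-log steps, 0.5% DMSO vehicle, duplicates; fitted bidirectionally against DMSO baseline.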

[9] = read-out: Forkhead box O1 (FOXO1), FOXO1 (gene 2308); assay: LTEA_HepaRG_FOXO1: Life Technologies and Expression Analysis (LTEA) Assay for Forkhead box O1 (FOXO1) using HepaRG (AID 2283456); conditions: mRNA level, 48 h; actives raise or lower the signal
Outline: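 FOXO1 transcript quantified by qRT-PCR after 48 h chemical exposure (top 100 uM, half-log steps, 0.5% DMSO) of HepaRG cells, housekeeping-normalized (ACTB/GAPDH/POLR2A). Changes fitted in both directions relative to vehicle.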

[10] = read-out: growth arrest and DNA damage 45 (GADD45A), GADD45A (gene 1647); assay: LTEA_HepaRG_GADD45A: Life Technologies and Expression Analysis (LTEA) Assay for growth arrest and DNA damage 45 (GADD45A) using HepaRG (AID 2283458); conditions: mRNA level, 48 h; actives raise or lower the signal
Outline: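 HepaRG, 48 h exposure, 8 conc. (top 100 uM, half-log steps), 0.5% DMSO vehicle, duplicates. Read-out: qRT-PCR mRNA level, housekeeping-normalized (ACTB/GAPDH/POLR2A). Curves fit bidirectionally vs DMSO baseline.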

[11] = read-out: Forkhead box O3 (FOXO3), FOXO3 (gene 2309); assay: LTEA_HepaRG_FOXO3: Life Technologies and Expression Analysis (LTEA) Assay for Forkhead box O3 (FOXO3) using HepaRG (AID 2283459); conditions: mRNA level, 48 h; actives raise or lower the signal
Outline: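 FOXO3 transcript measured by qRT-PCR (normalized to ACTB, GAPDH, POLR2A) after 48 h exposure of HepaRG cells in serum-free induction medium. Duplicates, eight half-log concentrations up to 100 uM, 0.5% DMSO; gain or loss fitted against DMSO.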

[12] = read-out: ABC Transporter (ABCB1), ABCB1 (gene 5243); assay: LTEA_HepaRG_ABCB1: Life Technologies and Expression Analysis (LTEA) Assay for ABC Transporter (ABCB1) using HepaRG (AID 2283460); conditions: mRNA level, 48 h; actives raise or lower the signal
Outline: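 ABCB1 transcript level measured by TaqMan qRT-PCR against three housekeeping genes after 48 h chemical exposure of differentiated HepaRG cells. Top concentration 100 uM, half-log steps, eight points, 0.5% DMSO vehicle; bidirectional fit relative to DMSO.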

[13] = read-out: growth arrest and DNA damage 45 (GADD45B), GADD45B (gene 4616); assay: LTEA_HepaRG_GADD45B: Life Technologies and Expression Analysis (LTEA) Assay for growth arrest and DNA damage 45 (GADD45B) using HepaRG (AID 2283461); conditions: mRNA level, 48 h; actives raise or lower the signal
Outline: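 Differentiated human HepaRG cells in serum-free induction medium exposed 48 h in duplicate to eight concentrations, top 100 uM, half-log steps, 0.5% DMSO. GADD45B mRNA by TaqMan qRT-PCR, normalized to ACTB, GAPDH, POLR2A; bidirectional fit versus DMSO.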

[14] = read-out: ABC Transporter (ABCC3), ABCC3 (gene 8714); assay: LTEA_HepaRG_ABCC3: Life Technologies and Expression Analysis (LTEA) Assay for ABC Transporter (ABCC3) using HepaRG (AID 2283462); conditions: mRNA level, 48 h; actives raise or lower the signal
Outline: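 Differentiated human HepaRG cells exposed 48 h in serum-free induction medium, 0.5% DMSO vehicle, 8-point half-log series to 100 uM in duplicate. ABCC3 mRNA by qRT-PCR, normalised to ACTB, GAPDH, POLR2A; bidirectional fit vs DMSO.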

[15] = read-out: ABC Transporter (ABCB11), ABCB11 (gene 8647); assay: LTEA_HepaRG_ABCB11: Life Technologies and Expression Analysis (LTEA) Assay for ABC Transporter (ABCB11) using HepaRG (AID 2283463); conditions: mRNA level, 48 h; actives raise or lower the signal
Outline: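 ABCB11 transcript levels quantified by TaqMan qRT-PCR against three housekeeping genes after 48 h chemical exposure of HepaRG cultures. Concentrations up to 100 uM in half-log steps, 0.5% DMSO vehicle; both induction and suppression scored.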

[16] = read-out: ABC Transporter (ABCC2), ABCC2 (gene 1244); assay: LTEA_HepaRG_ABCC2: Life Technologies and Expression Analysis (LTEA) Assay for ABC Transporter (ABCC2) using HepaRG (AID 2283464); conditions: mRNA level, 48 h; actives raise or lower the signal
Outline: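 Differentiated HepaRG cells in serum-free induction medium exposed 48 h to eight half-log concentrations up to 100 uM, 0.5% DMSO, in duplicate. ABCC2 mRNA measured by qRT-PCR (TaqMan, Fluidigm), normalized to ACTB, GAPDH and POLR2A. Fitted in both directions against DMSO.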

[17] = read-out: Broad substrate specificity ATP-binding cassette transporter ABCG2 (Homo sapiens) (UniProt Q9UNQ0); assay: LTEA_HepaRG_ABCG2: Life Technologies and Expression Analysis (LTEA) Assay for ABC Transporter (ABCG2) using HepaRG (AID 2283465); conditions: mRNA level, 48 h; actives raise or lower the signal
Outline: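 ABCG2 transcript was quantified by TaqMan qRT-PCR against three housekeeping genes in HepaRG cells. Cells were treated in duplicate for 48 h across an 8-point half-log series up to 100 uM, with 0.5% DMSO vehicle. Gain or loss versus DMSO was fit.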

[18] = read-out: ATP-citrate lyase (ACLY), ACLY (gene 47); assay: LTEA_HepaRG_ACLY: Life Technologies and Expression Analysis (LTEA) Assay for ATP-citrate lyase (ACLY) using HepaRG (AID 2283466); conditions: mRNA level, 48 h; actives raise or lower the signal
Outline: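 ACLY mRNA quantified by qRT-PCR on Fluidigm arrays against three housekeeping genes, after 48 h chemical treatment of HepaRG cells (top concentration 100 uM, half-log steps, 0.5% DMSO vehicle). Up- or down-regulation fitted relative to DMSO.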

[19] = read-out: Peroxisomal acyl-coenzyme A oxidase 1 (ACOX1) gene, ACOX1 (gene 51); assay: LTEA_HepaRG_ACOX1: Life Technologies and Expression Analysis (LTEA) Assay for Peroxisomal acyl-coenzyme A oxidase 1 (ACOX1) gene using HepaRG (AID 2283467); conditions: mRNA level, 48 h; actives raise or lower the signal
Outline: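 ACOX1 transcript levels were quantified by TaqMan qRT-PCR against three housekeeping genes after 48 h chemical exposure of differentiated human HepaRG cells. Exposure used eight half-log steps topping at 100 uM, 0.5% DMSO vehicle, in duplicate. Bidirectional curve fits were made relative to DMSO.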

[20] = CEETOX_H295R_TESTO: CeeTox H295R High-throughput Steroidogenesis Assay for Testosterone (TESTO) (AID 2283457); conditions: actives raise or lower the signal
Outline: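 H295R adrenal cells, passage ≤10, exposed to chemicals for 48 h. Testosterone in medium measured by MTBE extraction and HPLC-MS/MS against a 7-point standard curve. Bidirectional fit versus DMSO; MTT viability checked in the same wells.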

Measured: AC50

Sequence of Broad substrate specificity ATP-binding cassette transporter ABCG2 (Homo sapiens) (Q9UNQ0 whole entry, looked up): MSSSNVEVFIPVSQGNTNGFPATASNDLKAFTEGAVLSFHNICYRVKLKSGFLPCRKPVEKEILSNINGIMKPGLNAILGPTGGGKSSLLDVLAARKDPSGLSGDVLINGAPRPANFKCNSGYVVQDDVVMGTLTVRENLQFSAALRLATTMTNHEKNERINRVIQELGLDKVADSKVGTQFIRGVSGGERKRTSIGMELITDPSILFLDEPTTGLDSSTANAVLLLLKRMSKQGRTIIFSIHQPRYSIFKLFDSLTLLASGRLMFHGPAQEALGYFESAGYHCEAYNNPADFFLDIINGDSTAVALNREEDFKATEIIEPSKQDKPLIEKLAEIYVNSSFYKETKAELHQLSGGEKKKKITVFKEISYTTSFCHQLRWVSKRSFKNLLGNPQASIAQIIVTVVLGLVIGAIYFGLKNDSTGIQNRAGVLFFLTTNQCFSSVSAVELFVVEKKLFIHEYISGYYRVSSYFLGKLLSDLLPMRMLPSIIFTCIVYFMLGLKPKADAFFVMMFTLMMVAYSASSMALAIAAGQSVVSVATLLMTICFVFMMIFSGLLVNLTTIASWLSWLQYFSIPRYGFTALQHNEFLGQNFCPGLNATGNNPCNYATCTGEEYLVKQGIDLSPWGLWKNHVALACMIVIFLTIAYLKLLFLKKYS
Sequence of Fatty acid synthase (Homo sapiens) (P49327 whole entry, looked up): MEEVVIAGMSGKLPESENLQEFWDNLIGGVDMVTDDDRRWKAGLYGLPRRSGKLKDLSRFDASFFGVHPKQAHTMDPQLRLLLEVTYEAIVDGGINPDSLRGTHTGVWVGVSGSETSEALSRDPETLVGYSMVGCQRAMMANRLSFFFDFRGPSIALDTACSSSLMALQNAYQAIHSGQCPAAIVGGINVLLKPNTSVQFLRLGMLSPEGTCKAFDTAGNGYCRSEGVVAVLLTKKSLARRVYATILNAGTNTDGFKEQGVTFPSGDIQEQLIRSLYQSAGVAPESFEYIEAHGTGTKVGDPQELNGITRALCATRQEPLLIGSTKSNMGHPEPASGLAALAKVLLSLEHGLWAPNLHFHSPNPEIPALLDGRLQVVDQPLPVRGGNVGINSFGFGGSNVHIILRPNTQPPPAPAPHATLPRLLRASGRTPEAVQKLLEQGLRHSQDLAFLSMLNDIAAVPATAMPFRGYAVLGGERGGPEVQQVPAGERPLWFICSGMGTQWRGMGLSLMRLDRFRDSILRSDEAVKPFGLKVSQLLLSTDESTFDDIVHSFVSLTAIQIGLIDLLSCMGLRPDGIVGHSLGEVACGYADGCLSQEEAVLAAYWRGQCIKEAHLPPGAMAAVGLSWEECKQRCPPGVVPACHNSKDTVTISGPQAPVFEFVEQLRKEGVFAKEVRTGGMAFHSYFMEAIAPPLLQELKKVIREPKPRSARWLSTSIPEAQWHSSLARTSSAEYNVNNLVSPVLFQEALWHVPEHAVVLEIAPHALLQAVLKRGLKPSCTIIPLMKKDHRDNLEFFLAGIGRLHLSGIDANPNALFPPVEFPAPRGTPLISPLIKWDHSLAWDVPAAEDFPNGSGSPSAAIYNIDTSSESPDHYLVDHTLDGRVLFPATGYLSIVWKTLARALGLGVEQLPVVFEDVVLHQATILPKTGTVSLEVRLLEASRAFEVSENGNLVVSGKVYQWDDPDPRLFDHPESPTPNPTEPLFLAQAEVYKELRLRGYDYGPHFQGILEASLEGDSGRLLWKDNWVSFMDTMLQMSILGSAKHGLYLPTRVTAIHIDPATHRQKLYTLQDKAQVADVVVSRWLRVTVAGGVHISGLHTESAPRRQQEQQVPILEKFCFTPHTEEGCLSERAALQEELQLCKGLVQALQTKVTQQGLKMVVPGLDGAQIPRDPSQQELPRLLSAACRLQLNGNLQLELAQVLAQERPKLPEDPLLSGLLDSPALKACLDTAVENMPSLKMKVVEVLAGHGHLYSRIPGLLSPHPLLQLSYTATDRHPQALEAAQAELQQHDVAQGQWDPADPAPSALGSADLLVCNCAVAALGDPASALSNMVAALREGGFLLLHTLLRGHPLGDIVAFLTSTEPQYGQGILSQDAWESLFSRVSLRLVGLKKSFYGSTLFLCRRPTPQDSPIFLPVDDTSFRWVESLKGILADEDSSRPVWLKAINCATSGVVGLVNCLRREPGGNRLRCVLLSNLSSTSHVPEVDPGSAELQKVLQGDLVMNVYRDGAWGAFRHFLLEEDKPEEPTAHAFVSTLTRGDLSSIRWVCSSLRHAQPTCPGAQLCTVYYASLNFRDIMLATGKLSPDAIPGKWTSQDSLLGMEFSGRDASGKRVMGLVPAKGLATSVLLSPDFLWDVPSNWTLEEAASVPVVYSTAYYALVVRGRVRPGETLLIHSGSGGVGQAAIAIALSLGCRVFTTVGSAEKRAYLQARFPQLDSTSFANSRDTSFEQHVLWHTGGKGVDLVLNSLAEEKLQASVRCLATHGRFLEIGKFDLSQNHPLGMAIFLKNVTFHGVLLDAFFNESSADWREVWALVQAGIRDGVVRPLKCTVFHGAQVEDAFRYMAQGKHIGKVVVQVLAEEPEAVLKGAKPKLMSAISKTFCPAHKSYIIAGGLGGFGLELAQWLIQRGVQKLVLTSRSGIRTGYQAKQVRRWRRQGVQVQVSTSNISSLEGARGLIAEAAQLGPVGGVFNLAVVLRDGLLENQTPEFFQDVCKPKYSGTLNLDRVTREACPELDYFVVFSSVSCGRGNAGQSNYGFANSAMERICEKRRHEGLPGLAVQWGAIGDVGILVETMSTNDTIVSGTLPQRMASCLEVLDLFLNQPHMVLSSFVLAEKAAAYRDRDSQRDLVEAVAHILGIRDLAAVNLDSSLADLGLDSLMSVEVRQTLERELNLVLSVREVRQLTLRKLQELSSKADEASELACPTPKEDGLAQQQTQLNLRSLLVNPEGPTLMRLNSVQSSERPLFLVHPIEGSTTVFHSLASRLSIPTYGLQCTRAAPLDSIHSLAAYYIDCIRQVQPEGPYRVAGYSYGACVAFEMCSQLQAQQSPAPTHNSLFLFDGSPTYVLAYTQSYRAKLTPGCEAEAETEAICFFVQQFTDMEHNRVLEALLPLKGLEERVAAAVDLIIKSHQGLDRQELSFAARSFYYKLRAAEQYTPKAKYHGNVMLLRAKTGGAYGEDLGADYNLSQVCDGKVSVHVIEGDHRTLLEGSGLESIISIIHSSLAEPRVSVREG

Cc1nc(C)nc(N2C[C@@H](C)N(c3ccnc([C@@H](C)O)n3)[C@@H](C)C2)n1
not listed: [20]
inactive: all other assays above

CN[C@H]1CC[C@@H](c2ccc(Cl)c(Cl)c2)c2ccc(S(N)(=O)=O)cc21
active: [5] 50 µM | [6] 34.1 µM | [7] 76.5 µM | [12] 89.3 µM | [13] 80.4 µM | [14] 12.6 µM | [15] 15.8 µM | [16] 63.5 µM | [18] 63.6 µM | [19] 12.2 µM
inactive: [1] | [2] | [3] | [4] | [9] | [10] | [11] | [17]

CN1CCCC1=O
active: [7] 50 µM
not listed: [20]
inactive: all other assays above

Cc1ccc(N(C)C)cc1
active: [7] 22.6 µM
not listed: [20]
inactive: all other assays above

Cc1ccc2ncccc2c1
active: [7] 50 µM
not listed: [8] | [20]
inactive: all other assays above

COc1ccc(C)cc1N
not listed: [8]
inactive: all other assays above

Cc1cc(=O)[nH]c(=S)[nH]1
active: [7] 50 µM
not listed: [8] | [20]
inactive: all other assays above

CC1=C(/C=C/C(C)=C/C=C/C(C)=C/CO)C(C)(C)CCC1
active: [7] 64.1 µM | [12] 52.2 µM | [16] 52.2 µM | [17] 52.2 µM
not listed: [20]
inactive: all other assays above

CCCCCCOCCO
active: [7] 50 µM
not listed: [8] | [20]
inactive: all other assays above

Cc1ccc(Cl)cc1
not listed: [20]
inactive: all other assays above

Cc1ccc(C)c(O)c1C
active: [7] 68 µM
not listed: [20]
inactive: all other assays above

O=C(N[C@@H](Cc1ccccc1)[C@@H](O)C(=O)N1C[C@@H](O)[C@@H](O)C1)c1cc2cc(Cl)ccc2[nH]1
active: [3] 63.1 µM | [7] 50 µM | [12] 9.92 µM | [17] 50 µM | [18] 50 µM
not listed: [20]
inactive: all other assays above

CCOc1ccc2c(c1)C(C)=CC(C)(C)N2
active: [3] 50 µM | [7] 17.5 µM | [12] 5.26 µM | [17] 1.02 µM
not listed: [8]
inactive: all other assays above

CCCCCCCCCCCCCO
not listed: [20]
inactive: all other assays above
